Compound activity from PubChem BioAssay.
Rows were chosen to be rich in hits. Some 1.5% of all compounds tested hit in one or more screens of this group.
PrPC surface inh: reduces human prion protein on the cell surface | inhibition, % at 13.8 µM | actives 0.43% (n = 370,000) | cell surface PrPC, TR-FRET read-out | P04156 | AID 720596; in the data active = inhibition above about 24%
PriA SSB inh: inhibitors of Klebsiella pneumoniae PriA binding to SSB C-terminal tail | AlphaScreen SSBct-PriA binding, biotinylated peptide | inhibition, % at 33 µM | actives 0.6% (n = 430,000) | AID 1272365; in the data active = inhibition mostly above about 37%, no sharp cut-off; inactive = mostly below about 20%
TcdB inh: TcdB glycohydrolase inhibition | P18177 | TcdB glycohydrolase enzymatic assay, plate reader | inhibition, % at 9.99 µM | actives 0.24% (n = 350,000) | AID 652162; in the data active = inhibition above about 10%
Vc quorum ag: inducers of Vibrio cholerae quorum light production without autoinducers. V. cholerae BH1578 lux reporter, luminescence, 6 h. activation, % at 18.7 µM. actives 0.16% (n = 350,000). AID 588436; in the data active = activation mostly above about 9.7%, no sharp cut-off
CCHFV vOTU inh: CCHFV vOTU protease inhibition. Pep-AMC fluorescence. inhibition, % at 11.5 µM. actives 0.55% (n = 370,000); in the data active = inhibition above about 30%
DUSP3 inh: inhibitors of human VHR1 phosphatase (DUSP3); recombinant VHR phosphatase, pNPP absorbance; actives 0.52% (n = 290,000); inhibition, % at 13.3 µM; P51452; in the data active = inhibition above about 50%
Of the large screens only hits and unclear results are named; the others gave an inactive call; ! = a repeat was not active.

O=C(COc1ccccc1)NC1CCN(Cc2ccccc2)CC1	none (no result: TcdB inh)
O=C(Nc1nc(-c2ccccn2)cs1)c1cc(S(=O)(=O)N2CCOCC2)c(Cl)cc1Cl	PriA SSB inh 76 (no result: PrPC surface inh, TcdB inh, Vc quorum ag, CCHFV vOTU inh, DUSP3 inh)
c1ccc(-c2cn(C[C@H]3CC[C@H](Cn4cc(-c5ccccn5)nn4)O3)nn2)nc1	PriA SSB inh 109
Cc1ccc(-c2ccc(=O)n(CCCNC(=O)c3ccc(F)c(F)c3)n2)cc1	none (no result: PrPC surface inh, TcdB inh, Vc quorum ag, CCHFV vOTU inh, DUSP3 inh)
CCCn1nc(C(=O)Nc2nc(-c3ccccn3)cs2)c2ccccc2c1=O	none (no result: DUSP3 inh)
Cc1ccc(C(c2ccc(C)o2)c2cccc([N+](=O)[O-])c2O)o1	PriA SSB inh 45
CCc1ccc(S(=O)(=O)NCC#CCOc2ccccc2C(N)=O)s1	none (no result: PrPC surface inh, TcdB inh, Vc quorum ag, CCHFV vOTU inh, DUSP3 inh)
Cn1cccc1CN(Cc1cccs1)C(=O)C1(c2ccccc2)CCOCC1	none (no result: PrPC surface inh, TcdB inh, Vc quorum ag, CCHFV vOTU inh, DUSP3 inh)
CC(=O)Nc1ccc(S(=O)(=O)Nc2ccc(-n3nnn(C)c3=O)cc2)cc1	none (no result: PrPC surface inh, TcdB inh, Vc quorum ag, CCHFV vOTU inh, DUSP3 inh)
Cn1cccc1C(CN)N1CCc2ccccc2C1 (stereo not drawn)	none (no result: PrPC surface inh, TcdB inh, Vc quorum ag, CCHFV vOTU inh, DUSP3 inh)
O=C(Nc1nc2c(Cl)c(Cl)ccc2s1)c1ccc(S(=O)(=O)N2CCCC2)cc1	none (no result: PrPC surface inh, TcdB inh, Vc quorum ag, CCHFV vOTU inh, DUSP3 inh)
O=C(O)c1ccc(NN=Cc2ccc(-c3ccc(Br)cc3)o2)cc1	none (no result: PrPC surface inh, TcdB inh, Vc quorum ag, CCHFV vOTU inh, DUSP3 inh)
O=C(c1cn(-c2ccccc2)nc1-c1ccncc1)n1nnc2ccccc21	TcdB inh 99.6 (no result: DUSP3 inh)
COc1ccc(Cc2nnc(SCC(=O)Nc3ccc(C)cc3)n(N)c2=O)cc1	CCHFV vOTU inh 30 (no result: DUSP3 inh)
O=C(N/N=C/C=C\c1ccccc1[N+](=O)[O-])c1cc(-c2ccc3ccccc3c2)n[nH]1	DUSP3 inh 51.5 (no result: PriA SSB inh)
O=C(CCn1ccc(=O)[nH]c1=O)NCCn1nc(-n2cncn2)ccc1=O	none (no result: PrPC surface inh, TcdB inh, Vc quorum ag, CCHFV vOTU inh, DUSP3 inh)
Cc1cc(C)cc(NC(=O)C(=O)NCC2(CO)CC2)c1	none (no result: PrPC surface inh, TcdB inh, Vc quorum ag, CCHFV vOTU inh, DUSP3 inh)
Cc1ccc(C)c(N2CCN(C(C(=O)NC3CCCC3)c3ccco3)CC2)c1 (stereo not drawn)	none (no result: PriA SSB inh, Vc quorum ag, DUSP3 inh)
Cc1ccc(NC(N)=Nc2nc(C)cc(C)n2)cc1	none (no result: PrPC surface inh, TcdB inh, Vc quorum ag, CCHFV vOTU inh, DUSP3 inh)
O=C(Nc1ccc2sccc2c1)c1ccc([N+](=O)[O-])s1	PriA SSB inh 46 (no result: PrPC surface inh, TcdB inh, Vc quorum ag, CCHFV vOTU inh, DUSP3 inh)
CC1CC(C)CN(C(=O)Cn2c(-c3nonc3N)nc3ccccc32)C1 (stereo not drawn)	none (no result: TcdB inh)
Cc1cc(C(=O)Nc2nc(-c3ccccn3)cs2)no1	PriA SSB inh 75 (no result: PrPC surface inh, TcdB inh, Vc quorum ag, CCHFV vOTU inh, DUSP3 inh)
Cc1nc(-c2ccccn2)n[nH]1	PriA SSB inh 99.0! (no result: PrPC surface inh, TcdB inh, Vc quorum ag, CCHFV vOTU inh, DUSP3 inh)
CC(c1ccccc1)n1c(Br)nc2c1c(=O)[nH]c(=O)n2C (stereo not drawn)	none
Cc1ccc2c(c1)c1c(n2CC(O)CNC2CCCC2)CCCC1 (stereo not drawn)	none
CCOC(=O)c1ccccc1NC(=O)Cn1cnc2c(cnn2-c2cccc(Cl)c2)c1=O	none (no result: PrPC surface inh, TcdB inh, Vc quorum ag, CCHFV vOTU inh, DUSP3 inh)
COc1ccc(NC(=O)CSc2ccc(-c3ccncc3)nn2)cc1OC	none (no result: PrPC surface inh, TcdB inh, Vc quorum ag, CCHFV vOTU inh, DUSP3 inh)
Cc1ccc(NC(=O)C2C3CCCCC32)cc1[N+](=O)[O-] (stereo not drawn)	PriA SSB inh 41
Cn1c(SCC(=O)NCCc2ccccc2)nc2c(-c3ccccc3)csc2c1=O	none (no result: PrPC surface inh, TcdB inh, Vc quorum ag, CCHFV vOTU inh, DUSP3 inh)
CCCc1cc(-c2n[nH]c(C(=O)OCC)c2-c2cscn2)c(O)cc1O	TcdB inh 21.5
COc1cc(C2Nc3ccccc3C(=O)N2c2ccc(Cl)cc2)c(Cl)cc1OCC(=O)O (stereo not drawn)	none (no result: TcdB inh)
OCC1(CCc2ccccc2)CCCN(C/C=C/c2ccccc2)C1 (stereo not drawn)	DUSP3 inh 57
Cc1ccc(C(=O)Nc2ccc3c(c2)C(=O)NCCO3)cc1	none (no result: PrPC surface inh, TcdB inh, Vc quorum ag, CCHFV vOTU inh, DUSP3 inh)
CC(C)=CC(=O)N1CCS[C@H](c2ccccc2Cl)CC1	none (no result: PrPC surface inh, TcdB inh, Vc quorum ag, CCHFV vOTU inh, DUSP3 inh)
Cc1ccc(Nc2nc(CSc3nnc(-c4ccncc4)n3C)cs2)cc1	DUSP3 inh 58 (no result: TcdB inh)
CCOC(=O)N1CCC(NC(=O)c2cc(COc3ccccc3SC)on2)CC1	DUSP3 inh 52.8
O=C(COC(=O)c1ccc(O)cc1)NC1CCCC1	none
COc1ccccc1NC(=O)C1=C(C)Nc2nc(-c3cccs3)nn2C1c1ccccc1[N+](=O)[O-] (stereo not drawn)	PriA SSB inh 35.0 (no result: PrPC surface inh, TcdB inh, Vc quorum ag, CCHFV vOTU inh, DUSP3 inh)
CC(C)N1CCC(CNC(=O)COc2ccc(F)cc2)CC1	none (no result: PrPC surface inh, TcdB inh, Vc quorum ag, CCHFV vOTU inh, DUSP3 inh)
CC1Oc2ccccc2C=C1/C=N/NC(=O)c1cccnc1 (stereo not drawn)	none (no result: PrPC surface inh, TcdB inh, Vc quorum ag, CCHFV vOTU inh, DUSP3 inh)
CNS(=O)(=O)c1cccc(C(=O)Nc2cccnc2)c1	DUSP3 inh 56 (no result: TcdB inh)
CCCNC(=O)C[C@H]1CC[C@@H]2[C@@H](COc3ccc(NC(=O)c4ccc5c(c4)OCO5)cc3C(=O)N2C)O1	TcdB inh 12 (no result: PrPC surface inh, PriA SSB inh, Vc quorum ag, CCHFV vOTU inh, DUSP3 inh)
O=C(N/N=C/c1ccccn1)c1cc(-c2ccc3ccccc3c2)n[nH]1	DUSP3 inh 50.8 (no result: PriA SSB inh)
CN(C)C(=O)c1c(NC(=O)c2ccccc2)sc2c1CCC2	none
Cc1cc(C)c2c(c1)c(-c1ccccc1)c(-c1ccccc1)n2C[C@@H](O)CNC1CCCC1	PriA SSB inh 45 (no result: PrPC surface inh, TcdB inh, Vc quorum ag, CCHFV vOTU inh, DUSP3 inh)
CCNC(=O)C[C@@H]1CC[C@H]2[C@@H](COc3ccc(NC(C)=O)cc3C(=O)N2C)O1	TcdB inh 16 (no result: PrPC surface inh, PriA SSB inh, Vc quorum ag, CCHFV vOTU inh, DUSP3 inh)
